Test results taken from PubChem BioAssay.
Values joined by “and” are separate entries in the source; they are usually repeats but may differ in a detail not shown here. Identical values can stand only once. Where a SMILES comes first, the peptide text is derived from it.

Key:
[1] = system: Botulinum neurotoxin type F light chain protease (Clostridium botulinum); experiment: Clostridium botulinum type F light chain protease inhibitors, microsphere substrate cleavage, validation (AID 588459); conditions: multiplex microsphere protease substrate cleavage assay, flow cytometry; at 10 µM; hits give high values
[2] = target: Botulinum neurotoxin type A (Clostridium botulinum) (UniProt P0DPI0); experiment: BoNT/A light chain protease inhibitors, biochemical, multiplex microsphere flow cytometry, validation set (AID 588460); conditions: at 10 µM, hits give high values
Botulinum neurotoxin type A (Clostridium botulinum), sequence (P0DPI0 whole entry, looked up): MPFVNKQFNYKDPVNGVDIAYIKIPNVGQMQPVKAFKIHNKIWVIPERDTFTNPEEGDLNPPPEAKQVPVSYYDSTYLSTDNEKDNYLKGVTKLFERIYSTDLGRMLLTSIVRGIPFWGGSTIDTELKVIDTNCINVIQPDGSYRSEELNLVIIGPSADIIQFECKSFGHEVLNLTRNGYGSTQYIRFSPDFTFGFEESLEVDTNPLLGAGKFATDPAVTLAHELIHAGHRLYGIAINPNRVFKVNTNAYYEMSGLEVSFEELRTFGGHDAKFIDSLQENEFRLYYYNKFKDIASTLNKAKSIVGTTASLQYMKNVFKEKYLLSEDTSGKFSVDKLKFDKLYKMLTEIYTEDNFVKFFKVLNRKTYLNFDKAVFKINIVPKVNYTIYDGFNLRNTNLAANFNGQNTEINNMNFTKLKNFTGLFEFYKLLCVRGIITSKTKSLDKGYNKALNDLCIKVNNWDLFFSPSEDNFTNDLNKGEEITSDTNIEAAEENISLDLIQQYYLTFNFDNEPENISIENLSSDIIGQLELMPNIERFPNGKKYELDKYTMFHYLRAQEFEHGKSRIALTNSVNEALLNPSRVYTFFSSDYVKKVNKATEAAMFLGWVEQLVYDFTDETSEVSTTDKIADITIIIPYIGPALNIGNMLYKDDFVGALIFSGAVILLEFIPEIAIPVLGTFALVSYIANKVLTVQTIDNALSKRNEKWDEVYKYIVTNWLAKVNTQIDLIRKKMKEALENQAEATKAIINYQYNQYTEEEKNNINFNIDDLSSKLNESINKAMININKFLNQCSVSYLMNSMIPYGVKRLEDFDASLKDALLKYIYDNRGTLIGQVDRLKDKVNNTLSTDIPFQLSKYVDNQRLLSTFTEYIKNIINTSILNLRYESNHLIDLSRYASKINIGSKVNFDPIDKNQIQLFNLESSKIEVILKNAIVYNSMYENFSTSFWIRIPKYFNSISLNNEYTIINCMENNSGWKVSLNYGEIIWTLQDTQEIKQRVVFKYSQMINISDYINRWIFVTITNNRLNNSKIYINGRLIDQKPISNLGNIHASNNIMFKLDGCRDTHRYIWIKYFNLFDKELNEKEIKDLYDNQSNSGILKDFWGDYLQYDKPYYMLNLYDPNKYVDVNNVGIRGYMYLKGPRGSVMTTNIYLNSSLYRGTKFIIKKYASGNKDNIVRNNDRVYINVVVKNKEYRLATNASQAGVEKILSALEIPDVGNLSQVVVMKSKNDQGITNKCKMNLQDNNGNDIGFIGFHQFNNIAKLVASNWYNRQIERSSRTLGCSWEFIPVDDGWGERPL

[3] = target: Lethal factor (Bacillus anthracis) (UniProt P15917); experiment: Bacillus anthracis lethal factor inhibition, microsphere flow cytometry protease assay, validation at 10 µM (AID 588461); conditions: multiplex microsphere protease cleavage assay, hits give high values
Lethal factor (Bacillus anthracis), sequence (P15917 whole entry, looked up): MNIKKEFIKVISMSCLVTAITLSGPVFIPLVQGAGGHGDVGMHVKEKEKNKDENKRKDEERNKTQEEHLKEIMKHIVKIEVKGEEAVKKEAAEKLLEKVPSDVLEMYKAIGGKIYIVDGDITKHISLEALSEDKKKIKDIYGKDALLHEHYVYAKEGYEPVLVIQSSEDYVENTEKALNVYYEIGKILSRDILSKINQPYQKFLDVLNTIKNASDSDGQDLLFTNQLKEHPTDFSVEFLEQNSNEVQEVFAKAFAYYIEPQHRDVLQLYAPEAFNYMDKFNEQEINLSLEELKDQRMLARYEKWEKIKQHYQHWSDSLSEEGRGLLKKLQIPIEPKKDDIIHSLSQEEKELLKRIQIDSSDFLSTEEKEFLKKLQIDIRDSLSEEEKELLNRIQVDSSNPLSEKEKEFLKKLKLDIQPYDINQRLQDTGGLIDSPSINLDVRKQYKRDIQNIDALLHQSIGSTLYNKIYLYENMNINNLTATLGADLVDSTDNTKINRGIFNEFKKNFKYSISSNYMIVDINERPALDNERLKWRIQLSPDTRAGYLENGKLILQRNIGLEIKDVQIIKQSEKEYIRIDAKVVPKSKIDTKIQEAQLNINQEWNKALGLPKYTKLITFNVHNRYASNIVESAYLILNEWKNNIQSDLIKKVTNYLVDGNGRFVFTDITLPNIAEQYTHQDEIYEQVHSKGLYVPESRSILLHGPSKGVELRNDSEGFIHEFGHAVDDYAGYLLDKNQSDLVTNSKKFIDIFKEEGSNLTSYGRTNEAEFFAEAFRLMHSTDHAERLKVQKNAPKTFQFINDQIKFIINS

Measured: inhibition

CC(C)(C)N(Cc1ccccc1)C(=O)c1ccc(Br)o1
inactive: [1] -1.1% | [2] 0.8% | [3] 11.8%

COc1cccc(CN2CCN(C(=O)c3ccc(-c4ccccc4)cc3)CC2)c1
inactive: [1] 3.8% | [2] -0.4% | [3] -3.1%

NS(=O)(=O)c1cc2c(cc1C(F)(F)F)NC(Cc1ccccc1)NS2(=O)=O (configuration not stated)
inactive: [1] 2.4% | [2] 1.4% | [3] 3.5%

CC1(C)S[C@@H]2[C@H](NC(=O)[C@H](N)c3ccccc3)C(=O)N2[C@H]1C(=O)O
inactive: [1] 2.6% and -3.6% | [2] 2.2% and -0.7% | [3] 5% and -3%

O=C(c1ccc(-c2ccccc2)c(F)c1)C1CCCN(C(=O)c2cncs2)C1 (configuration not stated)
inactive: [1] 0.6% | [2] 0.5% | [3] 1.6%

CC1(C)CC(O)(CNCc2ccc3c(c2)OCO3)CCO1 (configuration not stated)
inactive: [1] -3.2% | [2] -0.9% | [3] 1.2%

O=S(=O)(CCc1nc2ccccc2[nH]1)c1ccc(Cl)cc1
inactive: [1] 3% | [2] -0.3% | [3] 3.5%

CC1Cc2ccccc2N1NC(=O)c1ccc(Cl)c(S(N)(=O)=O)c1 (configuration not stated)
inactive: [1] 1.4% | [2] 0.7% | [3] -0.2%

C=C1C2(C(=O)Nc3ccc(SC(F)F)cc3)CCC(C2)C1(C)C (configuration not stated)
inactive: [1] -1.3% | [2] -0.9% | [3] 1.3%

Cc1cnc(C(=O)N2CCCC(C(=O)c3ccc(Cl)cc3C)C2)cn1 (configuration not stated)
inactive: [1] 1.4% | [2] 0.4% | [3] -0.9%

CNCCCC12CCC(c3ccccc31)c1ccccc12
inactive: [1] -2% | [2] -2.1% | [3] -5%

CN(C)CCOC(=O)C(c1ccccc1)C1(O)CCCC1 (configuration not stated)
inactive: [1] 2.3% | [2] -0.3% | [3] -6%

COc1ccc(CCCC(=O)O)c(C)c1
inactive: [1] -0.2% | [2] 0.1% | [3] 6.1%

Cc1ccc2c(c1)OC(=O)CC2c1ccccc1 (configuration not stated)
inactive: [1] -4.2% | [2] -1.1% | [3] -4.4%

CCOC(=O)c1cnc2ccc(C(=O)OC)cc2c1Nc1ccc2c(c1)OCCO2
inactive: [1] -0.5% | [2] 0.1% | [3] -1.2%

CC(=O)c1cn(C)c(=O)[nH]c1=O
inactive: [1] 2.9% | [2] 1.3% | [3] -0.5%

O=C(NC(=S)Nc1nc(-c2ccccc2)cs1)c1ccco1
inactive: [1] 4.3% | [2] -0.2% | [3] -0.3%

CC1=NS(=O)(=O)c2cc(Cl)ccc2N1
inactive: [1] 1.4% | [2] -0.3% | [3] -1.8%

O=C(O)CP(=O)(O)O
inactive: [1] 1.3% | [2] 0.3% | [3] -2.7%

COc1ccc2c(c1)c(=O)oc1cc3occ(C(C)(C)C)c3cc12
inactive: [1] 1.2% | [2] 1.4% | [3] 6.9%

O=C(O)c1cccnc1Nc1cccc(C(F)(F)F)c1
inactive: [1] 1.8% | [2] 0.3% | [3] -3.9%

COc1ccc(C(=O)Nc2ncc3c(n2)CC(C)CC3=O)cc1 (configuration not stated)
inactive: [1] -1.5% | [2] -0.9% | [3] -4.5%

COC(=O)CN1CC(=O)N(c2ccccc2)C1=S
inactive: [1] -0.8% | [2] 0% | [3] -1%

CC1(C)Cc2ccccc2-c2nc(-c3ccccc3)oc(=O)c21
inactive: [1] -1.9% | [2] 0% | [3] -0.2%

O=C(O)CCCNc1ccc(S(=O)(=O)Nc2ccccc2C(=O)O)cc1C(=O)O
inactive: [1] 1.6% | [2] 1.7% | [3] 10%

Cc1ccc(/C(=C\CN2CCCC2)c2ccccn2)cc1
inactive: [1] -2% | [2] 0.3% | [3] 11.9%

CC(=O)NC(CC(C)C)C(=O)NC(Cc1ccccc1)C(N)=O (stereo not drawn) (Ac-Leu-Phe-NH2; configuration not given here)
inactive: [1] 3.1% | [2] 0.2% | [3] -1.4%

CCCC(=O)Nc1ccc(OCC(O)CNC(C)C)c(C(C)=O)c1 (configuration not stated)
inactive: [1] 2% | [2] 1.1% | [3] -26.9%

O=C(/C=C/c1ccc2c(c1)OCCCO2)c1ccc2ccccc2c1O
inactive: [1] 1.8% | [2] 1.1% | [3] -5.5%
